Results as given in the supplement of paper PMC10338343.
± gives the standard deviation.

Columns and labels:
[1] = tested on: MILI (PIWIL2) piRISC loaded with piRNA #1 (26 nt); assay: pre-steady-state target cleavage rate (min^-1); guide: piRNA #1 5'p-UGAGGUAGUAGGUUGUAUAGUAUCCA; higher = faster piRNA-guided slicing of the target; details: auxiliary factor: 500 nM mouse GTSF1;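 also: 1 nM active piRISC with 0.1 nM target library at 33 °C single turnover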
How it was run: (§1)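 A transcribed, DNA-blocked target RNA library […] was incubated at 33 °C for 0–8 or 0–960 min with 1 nM active affinity-purified piRISC carrying one synthetic guide, in HEPES–potassium acetate buffer with or without 500 nM GTSF1 partner protein. Uncleaved targets were then sequenced and normalised to depth and to weakly complementary targets. Data from three trials were pooled, with k3 capped at 0.0001 min^-1, and a burst-and-steady-state fit yielded the pre-steady-state cleavage rate.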

[2] = tested on: EfPiwi piRISC loaded with piRNA #1 (26 nt); assay: pre-steady-state target cleavage rate (min^-1); auxiliary factor: 500 nM Ephydatia muelleri Gtsf1; guide: piRNA #1 5'p-UGAGGUAGUAGGUUGUAUAGUAUCCA; MIWI and MILI are mouse PIWI proteins and EfPiwi is from a freshwater sponge; tags in brackets are library labels; higher = faster piRNA-guided slicing of the target
How it was run: as §1

| Sequence | pre-steady-state target cleavage rate [1] | pre-steady-state target cleavage rate [2] |
| --- | --- | --- |
| GGAGACCUAUCUAAACUACCUACUACCUCA | 0.051 ± 0.012 | – |
| GGAGUGCAUUCUAUACAACCUACUACCUCA | 0.13 ± 0.011 | – |
| GGAGACCUAUGAAUAGAACCUACUACCUCA | 0.00534 ± 0.0016 | – |
| GGAGACCUAUGAAUACAAGCUAGUACCUCA | 0.0081 ± 0.0031 | – |
| GGAGACCUAUAUAUACAACCUACUACCUCA | 0.0406 ± 0.0075 | – |
| GGAGACCAUACAAUACAACGUACUACCUCA | 0.0186 ± 0.0044 | – |
| GGAGACCUAUGAAUAUAACCUACUACCUCA | 0.0081 ± 0.0024 | – |
| GGAGACCUAUGUCUACAACCUACUACCUCA | 0.0245 ± 0.004 | – |
| GGAGACCUAUGAUUACAACCUACUACCUGCA | 0.00769 ± 0.0026 | – |
| GGAGACCUAUGUAAACAACCUACUUCCUCA | 0.00599 ± 0.002 | – |
| GGAGACCUAUGUAUAAAACCUACUACCUCA | 0.0488 ± 0.0094 | – |
| GGAGUGGAUACAUUACAACCUACUACCUCA | 0.152 ± 0.012 | 0.00715 ± 0.0034 |
| GGAGACCUAUGUAUACUACCUACUACCUGA | 0.0173 ± 0.0042 | – |
| GGAGACCUAUGAUAACAACCUACUACCUCA [g2:g16:cont:t1A] | 0.00406 ± 0.003 | – |
| GGAGACCUUACUAUAGAACCUACUACGUCA | 0.0503 ± 0.012 | – |
| GGAGACCUUACUAUACAAGGUACUACCUCA | 0.0785 ± 0.0094 | – |
| GGAGACCUAACUAUACAAGCUUCUACCUCA | 0.0324 ± 0.01 | – |
| GGAGACCUAUGUAUACAACGUACUACCUGA | 0.00357 ± 0.0021 | – |
| GGAGACCAUACUAUAGAACCUACUACCACA | 0.0789 ± 0.021 | – |
| GGAGACCUAACUAUACAUCCUACUACCUGA | 0.116 ± 0.039 | 0.00344 ± 0.0029 |
| GGAGACCUAACUAUACAACCUACAAGCUCA | 0.0191 ± 0.011 | – |
| GGAGACCUAUGUAUACAACCUACUACCUCG [g2:g19:cont:t1G] | 0.0649 ± 0.0098 | 0.00909 ± 0.0048 |
| GGAGACCUAUGUAUACAACCGACUACCUCA | 0.00448 ± 0.0021 | – |
| GGAGAGGAUAGAAUACAACCUACUACCUCA | 0.096 ± 0.01 | – |
| GGAGACCUAACUAUACAACCUAUCUACCUCA | 0.11 ± 0.024 | – |
| GGAGACCUAACUAUAGUUCCUACUACCUCA | 0.0706 ± 0.013 | – |
| GGAGACCAUACUAAACAACCUUCUACCUCA | 0.00805 ± 0.0035 | – |
| GGAGACCUAACUAAUCAACCUACUACCUCA | 0.0719 ± 0.016 | – |
| GGAGACCUAUGAUUACAAGCUACAACCUCA | 0.0159 ± 0.0045 | – |
| GGAGACCUAUGAUUACAACCUACAUCCUCA | 0.00278 ± 0.0025 | – |
